Screening data: PubChem BioAssay, Paczesny and Yang Labs, IUPUI and University of Michigan
This excerpt belongs to a sample that is enriched for hits.
ST2 IL33 inh – inhibitors of human ST2 (IL1RL1) binding to IL-33 | inhibition, % for hits at 17 µM | AID 1259354 | AlphaLISA ST2-Fc/biotin-IL-33 interaction, 1 h | 2.3% of 78,000 active | Q01638; in the data active = inhibition above about 30%
Target sequence (Q01638 whole entry, looked up): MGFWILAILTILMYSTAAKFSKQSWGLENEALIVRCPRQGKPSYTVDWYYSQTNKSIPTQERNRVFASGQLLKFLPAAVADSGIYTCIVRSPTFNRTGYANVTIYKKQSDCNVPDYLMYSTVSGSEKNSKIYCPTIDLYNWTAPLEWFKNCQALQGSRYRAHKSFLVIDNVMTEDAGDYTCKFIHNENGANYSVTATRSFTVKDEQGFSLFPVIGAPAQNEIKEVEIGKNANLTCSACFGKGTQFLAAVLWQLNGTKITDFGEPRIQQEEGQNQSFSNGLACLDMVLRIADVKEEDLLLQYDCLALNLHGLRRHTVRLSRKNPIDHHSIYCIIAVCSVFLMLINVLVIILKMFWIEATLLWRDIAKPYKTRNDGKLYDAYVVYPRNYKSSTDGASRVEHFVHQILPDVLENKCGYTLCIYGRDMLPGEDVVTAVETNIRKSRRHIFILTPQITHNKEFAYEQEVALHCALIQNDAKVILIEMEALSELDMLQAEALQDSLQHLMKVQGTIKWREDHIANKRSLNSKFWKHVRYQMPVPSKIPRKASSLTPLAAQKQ
Numbers stand for hits; ! = a repeat was not active.

`NC(=O)[C@H](Cc1cccs1)NC(=O)C1=C[C@@H](NC(=O)c2ccc(F)c(Cl)c2)[C@@H](O)[C@H](O)C1` gave ST2 IL33 inh inactive.
Cc1cc(C)c2c(=O)cc(C3C(=O)c4ccccc4C3=O)[nH]c2c1 was read as ST2 IL33 inh inactive.
`Cc1ccc(NS(=O)(=O)c2cccc3c2C(=O)c2ccccc2C3=O)c(C)c1` gave ST2 IL33 inh 64%.
CCCCCSC1=C(C#N)C(C)(C)C(C#N)C(=O)N1 (configuration not stated) was read as ST2 IL33 inh inactive.
Screening CC(CNC(=O)CCN1Cc2cc(Cl)ccc2OC(C)C1)Oc1cccnc1 (configuration not stated) returned ST2 IL33 inh inactive.
O=C(c1ccc(NC2=NC3CS(=O)(=O)CC3S2)cc1)N1CCCC1 (configuration not stated) was read as ST2 IL33 inh inactive.
For Cc1ccccc1-c1nc2cc(NC(=O)CC(C)C)ccc2o1 the results were ST2 IL33 inh inactive.
Screening CC1=CC(=O)CC2C1(C)CCC(C)C2(C)CC/C(C)=C/C(=O)O (configuration not stated) returned ST2 IL33 inh inactive.
Screening COc1cc(OC)c(C(N)=O)c(S(=O)(=O)Cc2ccccc2)c1 returned ST2 IL33 inh inactive.
`O=C(NC1CCCCC1)c1cc2cc3ccc(Cl)cc3nc2o1` gave ST2 IL33 inh 43%!.
For Cc1ccc(-c2csc(NC(=O)c3cc(=O)c4ccccc4o3)n2)cc1C the results were ST2 IL33 inh inactive.
For O=C(CC1Sc2ccc(C(F)(F)F)cc2NC1=O)Nc1cccc(Cl)c1 (configuration not stated) the results were ST2 IL33 inh inactive.
For NNc1ccc2c(Cl)cc(Cl)c(O)c2n1 the results were ST2 IL33 inh 35%.
`COc1ccc(C2(C(=O)N3CCCCC3)CCCC2)cc1OC` gave ST2 IL33 inh inactive.
`O=C(Nc1ccc2c(c1)OCCO2)C1CCN(C(=O)Cc2ccccc2)CC1` gave ST2 IL33 inh inactive.
O=C(COc1cc(=O)n2c(n1)SCCC2)c1ccccc1 was read as ST2 IL33 inh 64%.
`O=C(O)c1cccc(N=Cc2cccc([N+](=O)[O-])c2O)c1` gave ST2 IL33 inh inactive.
Screening O=C(Nc1sc2c(c1C(=O)NCc1ccco1)CCCC2)c1ccccc1[N+](=O)[O-] returned ST2 IL33 inh 30%.
Screening C=CCNS(=O)(=O)c1cccc2nonc12 returned ST2 IL33 inh inactive.
`O=C(CC1Sc2ccccc2NC1=O)Nc1ccc(SC(F)(F)F)cc1` (configuration not stated) gave ST2 IL33 inh inactive.
`COc1ccc(-c2ccnc(N)c2)c(OC)c1` gave ST2 IL33 inh inactive.
CC(=O)N1c2ccc(S(=O)(=O)N3CCCCC3)cc2CC1C(=O)Nc1nc2ccccc2s1 (configuration not stated) was read as ST2 IL33 inh inactive.
`CNc1nc2c(c(=O)n(C)c(=O)n2C)n1CCSc1nc2ccccc2s1` gave ST2 IL33 inh inactive.
Screening COc1cccc(CNC(=O)CCC2CCCN(C(=O)c3ccc4ncccc4c3)C2)c1 (configuration not stated) returned ST2 IL33 inh inactive.
CCOC(=O)C1(Cc2cccc(Cl)c2)CCCN(C(=O)c2ccccc2-c2ncc[nH]2)C1 (configuration not stated) was read as ST2 IL33 inh inactive.
`COc1cc([N+](=O)[O-])ccc1N1C(=O)c2c(C)nc3ccccc3c2C1=O` gave ST2 IL33 inh inactive.
For CC(=O)N(CN1C(=O)c2ccccc2C1=O)c1cccc(C)c1 the results were ST2 IL33 inh inactive.
`Cc1ccc(C2=NN(C(=O)CCC(=O)O)C(c3ccc(Br)cc3)C2)cc1` (configuration not stated) gave ST2 IL33 inh 38%!.
For O=C(Nc1ccc(F)c(Cl)c1)c1cc(-c2ccc3c(c2)OCO3)on1 the results were ST2 IL33 inh inactive.
`CCOc1ccccc1N=Cc1c(O)n(-c2ccccc2C)c(=O)c2ccccc12` gave ST2 IL33 inh inactive.
O=[N+]([O-])c1cccc(-c2noc([C@@H]3C[C@@H](O)CN3Cc3ccccc3)n2)c1 was read as ST2 IL33 inh inactive.
For CC(C)(C)c1ccc(C(=O)Nc2sc3c(c2C(N)=O)CCCC3)cc1 the results were ST2 IL33 inh inactive.
Screening O=C(c1ccc(Cl)cc1)N1CCC(C(=O)N2CCC(Cc3ccccc3)CC2)CC1 returned ST2 IL33 inh inactive.
For O=C(CC[C@@H]1CNC(=O)[C@@H]2C[C@H](NC(=S)Nc3ccc(Cl)cc3)CN12)NC1CC1 the results were ST2 IL33 inh inactive.
CCC(C)NC(=O)CSc1cc(=O)n(C)c2ccccc12 (configuration not stated) was read as ST2 IL33 inh inactive.
For O=[N+]([O-])c1cc(C=Nc2ccc(N3CCOCC3)cc2)ccc1Cl the results were ST2 IL33 inh 48.0%.
`COc1ccc(C2=NN(C(=O)CCC(=O)O)C(c3ccc(Cl)cc3)C2)cc1` (configuration not stated) gave ST2 IL33 inh inactive.
Screening CC(=O)c1ccc(NC2=C(N3CCCCC3)C(=O)c3ccccc3C2=O)cc1 returned ST2 IL33 inh 59%.
Screening COc1ccc(C(=O)N[C@H]2CO[C@H]3[C@@H]2OC[C@@H]3Nc2nccc(-c3ccccc3OC)n2)cc1 returned ST2 IL33 inh inactive.
CCC1Oc2ccccc2N(CC(=O)NCCCN(CC)CC)C1=O (configuration not stated) was read as ST2 IL33 inh inactive.
`CCOc1ccc(CNS(=O)(=O)c2ccc3c(c2)NC(=O)CC(=O)N3)cc1` gave ST2 IL33 inh inactive.
For CCOc1cc(C(=O)Nc2cc(-c3nc4ncccc4o3)ccc2C)cc(OCC)c1OCC the results were ST2 IL33 inh 37%.
For COCCC(=O)NC1CCCN(CCc2ccccc2)C1 (configuration not stated) the results were ST2 IL33 inh inactive.
Screening COc1ccc(-c2nc3cc(C)ccn3c2NC(=O)C2CC2)cc1 returned ST2 IL33 inh inactive.
For O=C(NC1CCCCC1)N[C@H]1CO[C@H]2[C@@H]1OC[C@@H]2n1nnnc1Oc1ccc(-n2ccnc2)cc1 the results were ST2 IL33 inh inactive.
Screening Cc1cc(C(=O)N2CCOc3ccc(CN4CCOCC4)cc3C2)c2ccc(F)cc2n1 returned ST2 IL33 inh inactive.
`CSc1ccc(C(Nc2ccccn2)c2ccc3cccnc3c2O)cc1` (configuration not stated) gave ST2 IL33 inh 33.0%.
For O=C(NCc1cccs1)c1cc(-c2ccc(Br)cc2)on1 the results were ST2 IL33 inh inactive.
`O=c1cc2oc3cc(O)c(O)cc3c(-c3ccccc3)c-2cc1O` gave ST2 IL33 inh 36%.
`CC(CCc1ccccc1)NC(=O)CSc1nc(-c2ccc3c(c2)OCO3)nc2cc(=O)[nH]n12` (configuration not stated) gave ST2 IL33 inh inactive.
`O=C1C2[C@H](C(=O)N1c1cccc(Br)c1)C1c3ccccc3C2(C(=O)O)c2ccccc21` (some centres not stated) gave ST2 IL33 inh inactive.
O=c1c2c(nc(SCc3ccc(Cl)cc3)n1-c1ccc(F)cc1)CCS2 was read as ST2 IL33 inh inactive.
Screening O=C(NCc1ccccn1)C1CC(=O)N(CCc2ccccc2)C1 (configuration not stated) returned ST2 IL33 inh inactive.
CCOc1ccc(Br)cc1C1C(C#N)=C(N)Oc2cc(C)oc(=O)c21 (configuration not stated) was read as ST2 IL33 inh inactive.
COc1ccc(C2CC(c3ccccc3)=NN2S(=O)(=O)c2ccccc2)cc1 (configuration not stated) was read as ST2 IL33 inh inactive.
Screening O=C(CC[C@@H]1CNC(=O)[C@@H]2C[C@H](NC(=S)NCCN3CCOCC3)CN12)NCc1ccccc1 returned ST2 IL33 inh 31%.
For COc1ccc(NC(=O)CSc2cn(CCNC(=O)c3ccc(F)cc3)c3ccccc23)cc1 the results were ST2 IL33 inh inactive.
For N#Cc1ccc(Oc2ccc(C(=O)O)cc2)cc1C#N the results were ST2 IL33 inh inactive.
O=C(Nc1nccs1)c1ccc2nc(-c3ccco3)c(-c3ccco3)nc2c1 was read as ST2 IL33 inh 30.0%.
`CCOC(=O)C1(CC2CCCCO2)CCN(C(=O)C#Cc2ccccc2)CC1` (configuration not stated) gave ST2 IL33 inh inactive.
`Cc1cc(C)nc(NS(=O)(=O)c2ccc(NC(=O)c3ccc(Br)cc3)cc2)n1` gave ST2 IL33 inh inactive.
For Cc1ccc(N=C2NC(=O)C(Cc3ccccc3)S2)cc1 (configuration not stated) the results were ST2 IL33 inh inactive.
